# Assay results from PubChem BioAssay (Tox21).
# “And” between values parts separate entries of the source, which are not always exact repeats. Equal entries are not always repeated. Values without a mark were called inactive. Records with an inconclusive call do not appear. Where a call stands in place of a potency, no number is given. The source made the active and inactive calls. Unless noted, the call rests on the fitted dose curve; in most records, active means well fitted curve in the direction sought with a large enough effect in the repeat runs; inconclusive means weak or mixed curves; inactive means no such curve, though single readings can be large; an effect the other way counts as inactive or inconclusive.
# Experiments:
# [1] = molecular target: Thyrotropin receptor (Homo sapiens) (UniProt P16473); assay: qHTS assay to identify small molecule antagonists of the thyroid stimulating hormone receptor (TSHR) signaling pathway (AID 1259385; calls by dose curve; further: nearly all actives have a fitted effect of over 20% in size)
# How it was run: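 TSHR-HEK293 cells (800/well) plated 18 h, then compounds with Ro20-1724 and TSH at 1.5 ng/mL final, 30 min at room temperature. cAMP quantified by HTRF (cAMP-d2/anti-cAMP-cryptate, 1 h); 15 concentrations in triplicate.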
# [2] = qHTS assay to identify small molecule agonists of the estrogen receptor alpha (ER-alpha) signaling pathway in the presence of an antagonist - cell viability counter screen (AID 1259386);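 further: series mostly up to about 92 µM; cells exposed to compounds for 22 h at 37 °C before the viability read; nearly all actives have a fitted effect of over 30% in size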
# How it was run: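 VM7Luc4E2 cells (endogenous full-length ER-alpha, 4×ERE-luciferase) were held 5 days in phenol red-free medium with 10% charcoal-stripped FBS, plated, then given 10.0nM ICI-182,780 and compounds at 15 concentrations for 22hr at 37C; viability read by CellTiter-Fluor fluorescence.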
# [3] = molecular target: Progesterone receptor (Homo sapiens) (UniProt P06401); assay: qHTS assay to identify small molecule agonists of the progesterone receptor (PR) signaling pathway (AID 1346784; calls by dose curve; further: nearly all actives have a fitted effect of over 30% in size)
# How it was run: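 Reporter assay, GripTite PR-UAS-bla HEK 293T cells: 16 hr exposure to DMSO-dissolved compounds at 37C, 5% CO2, in steroid-depleted (2% charcoal-stripped FBS) medium; beta-lactamase measured by FRET fluorescence.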
# [4] = qHTS assay to identify small molecule antagonists of the progesterone receptor (PR) signaling pathway - cell viability counter screen (AID 1346798); further: series mostly up to about 92 µM; nearly all actives have a fitted effect of over 50% in size
# How it was run: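 In the same plates used for the beta-lactamase readout, cell viability of compound- and R5020-treated PR-UAS-bla HEK293T cells (16 hr, 37C) was assessed by CellTiter-Glo luminescence.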
# [5] = qHTS assay to identify small molecule agonists of the progesterone receptor (PR) signaling pathway - cell viability counter screen (AID 1346799; calls by dose curve; further: nearly all actives have a fitted effect of over 45% in size)
# How it was run: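 Multiplexed viability read: CellTiter-Glo luminescence, 30 min RT, following LiveBLAzer FRET measurement on PR-UAS-bla HEK293T cells exposed to compounds 16 hr.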
# [6] = qHTS assay to identify small molecule agonists of the TGF-beta/Smad signaling pathway - cell viability counter screen (AID 1346829); further: top concentration of the series differs between compounds; nearly all actives have a fitted effect of over 45% in size
# How it was run: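 HEK 293T SBE-bla line, 5 hr compound exposure at 37 C, multiplexed CellTiter-Glo viability read by luminescence.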
# [7] = qHTS assay to identify small molecule agonists of the TGF-beta/Smad signaling pathway (AID 1346859; active means well fitted activation curve with a large enough effect in the signal ratio in the repeat runs, not every such curve was filed as active; the % refers to the signal ratio; further: series mostly up to about 77 µM)
# How it was run: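 Screening used HEK 293T SBE-bla cells at 4,000/well. Test agents: 5 hr, 37 C. Detection: FRET substrate, 2 hr RT, then excitation 405 nm with emissions at 460 and 530 nm.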
# [8] = molecular target: Thyrotropin-releasing hormone receptor (Homo sapiens) (UniProt P34981); assay: qHTS assay to identify small molecule agonists of the thyrotropin-releasing hormone receptor (TRHR) signaling pathway (AID 1346891; calls by dose curve; further: series mostly up to about 58 µM)
# How it was run: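 Readout was intracellular calcium fluorescence in TRHR-Hek293 cells. Cells were incubated 18 h, dye-loaded 2 h at 37 °C, and treated with compound in agonist mode.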
# [9] = Human pregnane X receptor (PXR) small molecule agonists, qHTS cell viability counter screen (AID 1346977); further: nearly all actives have a fitted effect of over 50% in size; further: potency means the concentration at half of the fitted maximal effect
# How it was run: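 In each well, the PXR reporter HepG2 line was checked for viability: CellTiter-Fluor reagent added 23hr post-dosing, fluorescence read after 1hr incubation at 37C.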
# [10] = Caspase-3/7 induction in HepG2 cells by small molecules, qHTS assay (AID 1346978); further: nearly all actives have a fitted effect of over 15% in size; further: potency means the concentration at half of the fitted maximal effect
# How it was run: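 Wild-type HepG2 cells, 2,000/well, settled 5 hr at 37 C and 5% CO2, then compound-treated for 17 hr; caspase-3/7 activity read by luminescent Caspase-Glo 3/7 after 30 min at room temperature.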
# [11] = Caspase-3/7 induction in CHO-K1 cells by small molecules, qHTS cell viability counter screen (AID 1346979); further: nearly all actives have a fitted effect of over 35% in size; further: potency means the concentration at half of the fitted maximal effect
# How it was run: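 Following a 5hr settling period, CHO-K1 cells at 1,500 per well received DMSO-dissolved compounds. Cell viability was quantified 16hr later by CellTiter-Fluor fluorescence, measured after 1hr with reagent at 37C.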
# [12] = Caspase-3/7 induction in CHO-K1 cells by small molecules, qHTS assay (AID 1346980); further: nearly all actives have a fitted effect of over 15% in size; further: potency means the concentration at half of the fitted maximal effect
# How it was run: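 Wild-type CHO-K1 cells exposed to compounds for 17hr at 37 C, 5% CO2. Caspase-3/7 activity then measured by Caspase-Glo 3/7 luminescence after 30min at room temperature.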
# [13] = Caspase-3/7 induction in HepG2 cells by small molecules, qHTS cell viability counter screen (AID 1346981); further: series mostly up to about 92 µM; nearly all actives have a fitted effect of over 30% in size
# How it was run: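 Wild-type HepG2 cells (2,000/well) were allowed to settle for 5 hr at 37 C, 5% CO2, then dosed with compounds in DMSO by pin transfer. After 16 hr at 37 C, CellTiter-Fluor was added and fluorescence read 1 hr later.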
# [14] = molecular target: Nuclear receptor subfamily 1 group I member 2 (Homo sapiens) (UniProt O75469); assay: Human pregnane X receptor (PXR) small molecule agonists, qHTS assay (AID 1346982); further: nearly all actives have a fitted effect of over 35% in size; further: potency means the concentration at half of the fitted maximal effect
# How it was run: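 PXR-Luc HepG2 cells (CYP3A4 promoter-driven luciferase) were seeded in medium with 5% charcoal-stripped FBS, left 5 hr at 37 C, then exposed to compounds in DMSO for 24 hr. Luminescence was read after ONE-Glo addition.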
# [15] = qHTS assay to identify small molecule antagonists of the TGF-beta/Smad signaling pathway - cell viability counter screen (AID 1346824); further: nearly all actives have a fitted effect of over 50% in size
# How it was run: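 SBE-bla HEK 293T cells, incubated overnight, then compound plus 0.25 ng/mL TGF-beta1 (stock added) for 5 hr at 37 C. Viability was read in the same wells by CellTiter-Glo luminescence after 30 min at room temperature.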
# [16] = molecular target: Thyrotropin-releasing hormone receptor (Homo sapiens) (UniProt P34981); assay: qHTS assay to identify small molecule antagonists of the thyrotropin-releasing hormone receptor (TRHR) signaling pathway (AID 1346877; active means well fitted inhibition curve with a large enough effect in the repeat runs, not every such curve was filed as active; further: series mostly up to about 51 µM)
# How it was run: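 TRHR-expressing HEK293 cells were seeded, cultured 18 h at 37 °C, then loaded with calcium dye for 2 h. Compounds were pre-incubated 5 min at room temperature before 1 nM TRH (final) was added, and kinetic fluorescence was recorded for 3 min.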
# [17] = molecular target: Nuclear receptor subfamily 1 group I member 2 (Rattus norvegicus) (UniProt Q9R1A7); assay: Rat pregnane X receptor (rPXR) activation by small molecules, qHTS assay (AID 1346983); details: rPXR luciferase reporter cells, One-Glo luminescence, 24 h; max activation: hits give high values; further: nearly all actives have a fitted effect of over 20% in size
# How it was run: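 Cell-based rPXR activation assay: rPXR cells, 2,000 per well, rested 5hr at 37 C, then exposed to compounds in DMSO for 24 hr at 37 C. Luciferase activity read by One-Glo luminescence after 30 min at room temperature.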
# [18] = molecular target: Nuclear receptor subfamily 1 group I member 2 (Homo sapiens) (UniProt O75469); assay: Human pregnane X receptor (PXR) activation by small molecules, qHTS assay (AID 1346985); further: nearly all actives have a fitted effect of over 40% in size
# How it was run: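 DPX-2 cells (HepG2 co-transfected with a PXR response element and a CYP3A4-promoter luciferase construct) were seeded at 2,000 per well, rested 5 hr at 37C, then exposed to DMSO-dissolved compounds for 24 hr. Activation was read as luciferase luminescence.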
# [19] = molecular target: Progesterone receptor (Homo sapiens) (UniProt P06401); assay: qHTS assay to identify small molecule antagonists of the progesterone receptor (PR) signaling pathway (AID 1346795; active means well fitted inhibition curve with a large enough effect in the signal ratio in the repeat runs, not every such curve was filed as active; the % refers to the signal ratio)
# How it was run: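 Stimulus R5020 at 1 nM final; cells HEK293T PR-UAS-bla; medium with 2% charcoal-stripped FBS; compound exposure 16 hr at 37C, 5% CO2; detection by FRET beta-lactamase substrate, 2 hr, room temperature.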
# [20] = molecular target: Nuclear receptor subfamily 1 group I member 2 (Homo sapiens) (UniProt O75469); assay: CYP3A4 induction through human pregnane X receptor (PXR) by small molecules, qHTS assay (AID 1346984); further: nearly all actives have a fitted effect of over 40% in size
# How it was run: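 DPX-2 cells (HepG2 co-transfected with PXR and CYP3A4 promoter-luciferase) treated with compounds 24 h at 37C; luciferin-IPA CYP3A4 substrate 3uM final added for 3 h, then One-Glo; luminescence read. qHTS format.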
# Chain of Thyrotropin receptor (Homo sapiens) (P16473 whole entry, looked up): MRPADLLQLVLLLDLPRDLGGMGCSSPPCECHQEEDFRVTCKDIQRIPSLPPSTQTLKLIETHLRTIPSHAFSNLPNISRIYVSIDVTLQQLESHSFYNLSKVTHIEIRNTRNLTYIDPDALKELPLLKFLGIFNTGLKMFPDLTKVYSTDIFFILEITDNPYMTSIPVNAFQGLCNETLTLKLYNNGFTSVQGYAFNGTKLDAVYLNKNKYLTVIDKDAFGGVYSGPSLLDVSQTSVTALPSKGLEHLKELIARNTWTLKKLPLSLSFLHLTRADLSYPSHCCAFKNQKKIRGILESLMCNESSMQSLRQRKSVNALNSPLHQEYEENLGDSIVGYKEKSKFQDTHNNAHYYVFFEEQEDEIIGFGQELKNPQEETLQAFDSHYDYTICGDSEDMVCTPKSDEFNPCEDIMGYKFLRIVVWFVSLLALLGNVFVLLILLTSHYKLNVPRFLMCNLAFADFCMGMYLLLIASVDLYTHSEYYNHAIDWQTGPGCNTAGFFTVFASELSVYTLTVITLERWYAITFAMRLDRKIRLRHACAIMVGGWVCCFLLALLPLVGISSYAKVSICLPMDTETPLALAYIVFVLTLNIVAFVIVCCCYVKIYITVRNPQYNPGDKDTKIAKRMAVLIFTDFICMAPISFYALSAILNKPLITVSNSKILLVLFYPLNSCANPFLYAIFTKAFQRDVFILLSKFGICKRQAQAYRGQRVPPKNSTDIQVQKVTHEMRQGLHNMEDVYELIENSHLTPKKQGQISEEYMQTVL
# Chain of Nuclear receptor subfamily 1 group I member 2 (Rattus norvegicus) (Q9R1A7 whole entry, looked up): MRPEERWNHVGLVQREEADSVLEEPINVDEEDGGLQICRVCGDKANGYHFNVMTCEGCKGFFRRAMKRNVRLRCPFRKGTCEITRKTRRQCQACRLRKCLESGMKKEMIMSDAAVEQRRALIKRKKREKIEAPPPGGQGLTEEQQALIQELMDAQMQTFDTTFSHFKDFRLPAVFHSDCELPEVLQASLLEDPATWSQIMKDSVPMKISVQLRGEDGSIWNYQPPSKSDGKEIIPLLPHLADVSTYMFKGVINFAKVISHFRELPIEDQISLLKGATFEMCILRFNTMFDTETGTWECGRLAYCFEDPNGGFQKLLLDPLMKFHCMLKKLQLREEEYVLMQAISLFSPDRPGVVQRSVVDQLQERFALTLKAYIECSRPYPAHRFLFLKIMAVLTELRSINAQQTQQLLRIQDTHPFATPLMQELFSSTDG
# Chain of Nuclear receptor subfamily 1 group I member 2 (Homo sapiens) (O75469 whole entry, looked up): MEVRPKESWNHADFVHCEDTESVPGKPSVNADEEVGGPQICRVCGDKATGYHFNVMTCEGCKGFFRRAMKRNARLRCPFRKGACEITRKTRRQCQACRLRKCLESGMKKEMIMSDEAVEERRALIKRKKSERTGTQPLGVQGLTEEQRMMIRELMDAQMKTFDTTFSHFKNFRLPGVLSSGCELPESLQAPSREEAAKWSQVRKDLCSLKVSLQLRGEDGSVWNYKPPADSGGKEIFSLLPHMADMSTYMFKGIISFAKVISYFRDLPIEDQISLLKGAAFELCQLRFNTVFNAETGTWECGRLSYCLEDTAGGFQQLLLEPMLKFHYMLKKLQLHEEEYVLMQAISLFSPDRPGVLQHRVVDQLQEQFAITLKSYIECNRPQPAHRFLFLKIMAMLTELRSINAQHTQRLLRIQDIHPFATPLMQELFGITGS
# Chain of Thyrotropin-releasing hormone receptor (Homo sapiens) (P34981 whole entry, looked up): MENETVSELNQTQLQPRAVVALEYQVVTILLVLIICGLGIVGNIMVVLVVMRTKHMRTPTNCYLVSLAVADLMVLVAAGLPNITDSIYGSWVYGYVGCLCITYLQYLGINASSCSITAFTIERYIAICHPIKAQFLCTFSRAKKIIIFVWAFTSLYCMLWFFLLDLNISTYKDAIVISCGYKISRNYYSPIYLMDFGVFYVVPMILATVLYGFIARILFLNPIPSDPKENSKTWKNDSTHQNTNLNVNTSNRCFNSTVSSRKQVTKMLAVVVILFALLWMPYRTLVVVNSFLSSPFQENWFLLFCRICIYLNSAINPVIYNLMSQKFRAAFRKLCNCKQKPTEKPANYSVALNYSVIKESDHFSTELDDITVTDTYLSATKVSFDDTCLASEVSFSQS
# Chain of Progesterone receptor (Homo sapiens) (P06401 whole entry, looked up): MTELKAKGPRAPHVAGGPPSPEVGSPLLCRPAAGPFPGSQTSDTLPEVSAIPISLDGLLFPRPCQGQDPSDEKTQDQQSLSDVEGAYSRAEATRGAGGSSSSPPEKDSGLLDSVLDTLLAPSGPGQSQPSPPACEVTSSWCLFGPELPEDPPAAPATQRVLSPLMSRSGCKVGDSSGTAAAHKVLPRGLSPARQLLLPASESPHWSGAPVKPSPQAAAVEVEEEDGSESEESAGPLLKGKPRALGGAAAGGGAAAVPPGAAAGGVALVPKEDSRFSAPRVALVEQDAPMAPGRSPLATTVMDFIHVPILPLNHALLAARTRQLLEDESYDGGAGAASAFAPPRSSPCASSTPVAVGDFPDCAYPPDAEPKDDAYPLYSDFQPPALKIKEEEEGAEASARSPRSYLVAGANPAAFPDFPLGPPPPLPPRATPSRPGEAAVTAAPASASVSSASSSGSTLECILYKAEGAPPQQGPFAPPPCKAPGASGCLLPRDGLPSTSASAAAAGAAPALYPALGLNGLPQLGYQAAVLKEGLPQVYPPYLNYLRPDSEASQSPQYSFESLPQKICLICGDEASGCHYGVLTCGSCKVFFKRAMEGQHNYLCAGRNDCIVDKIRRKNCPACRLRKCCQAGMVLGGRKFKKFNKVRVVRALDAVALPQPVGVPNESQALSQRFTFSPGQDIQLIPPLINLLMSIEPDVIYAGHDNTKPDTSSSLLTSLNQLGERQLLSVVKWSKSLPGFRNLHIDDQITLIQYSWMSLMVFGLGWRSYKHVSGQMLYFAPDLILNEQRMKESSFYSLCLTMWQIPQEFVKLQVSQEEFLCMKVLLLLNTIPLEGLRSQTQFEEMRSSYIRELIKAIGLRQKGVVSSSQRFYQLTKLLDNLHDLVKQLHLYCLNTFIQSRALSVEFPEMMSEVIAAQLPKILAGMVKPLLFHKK
SMILES,Potency [1],Potency [2],Potency [3],Potency [4],Potency [5],Potency [6],Potency [7],Potency [8],Potency [9],Potency [10],Potency [11],Potency [12],Potency [13],Potency [14],Potency [15],outcome [16],max activation [17],Potency [18],Potency [19],Potency [20]
Cc1ccco1,inactive,inactive,inactive,inactive,inactive,inactive,inactive,inactive,inactive,inactive,inactive,inactive,inactive,inactive,,,,,,
C/C=C(/C(=C/C)c1ccc(O)cc1)c1ccc(O)cc1,inactive,inactive,inactive,inactive,,inactive,inactive,inactive,,,,inactive,,inactive,inactive,inactive,0.107%,inactive,,
N#CCc1ccc(Cl)cc1Cl,inactive,inactive,inactive,inactive,inactive,inactive,inactive,inactive,inactive,inactive,inactive,inactive,inactive,inactive,inactive,,,,,
COC(=O)[C@H]1[C@H]2C[C@@H]3c4[nH]c5cc(OC)ccc5c4CCN3C[C@H]2C[C@@H](OC(=O)/C=C/c2ccc(O)c(OC)c2)[C@@H]1OC,inactive,inactive,inactive,,,inactive,,,23.7 µM (active),inactive,26.6 µM (active),inactive,,11.9 µM (active),inactive,inactive,,,inactive,
Brc1cc(Br)c(Oc2cc(Br)c(Br)cc2Br)cc1Br,inactive,inactive,inactive,,,inactive,inactive,inactive,inactive,inactive,inactive,inactive,inactive,,inactive,,,,inactive,
C[C@]12CC[C@@H]3c4ccc(O)cc4CC[C@H]3[C@@H]1CC[C@@H]2OC(=O)CCC1CCCC1,inactive,inactive,inactive,,,inactive,inactive,inactive,,61.1 µM (active),54.5 µM (active) and 29.8 µM (active),43.3 µM (active),inactive,21.7 µM (active) and 23.7 µM (active),inactive,inactive,4.34% and -0.252%,,,inactive
NCCNCCO,inactive,inactive,inactive,inactive,inactive,inactive,inactive,inactive,,inactive,inactive,inactive,inactive,inactive,inactive,inactive,,,,
CC(C)=CC(=O)C=C(C)C,inactive,inactive,inactive,,inactive,inactive,inactive,,inactive,inactive,inactive,inactive,inactive,inactive,inactive,inactive,,,inactive,
O=C(O)CCC(=O)C(=O)O,inactive,inactive,inactive,inactive,,inactive,inactive,,inactive,inactive,inactive,inactive,inactive,inactive,,,-0.816%,inactive,,
